These results are taken from ChEMBL document CHEMBL1961873, “Compounds: GSK PKIS; Assays: Nanosyn kinase panel” (2012).

In experiment [1] the target is 5'-AMP-activated protein kinase catalytic subunit alpha-2 (Homo sapiens) (UniProt P54646). The conditions noted are these: at 1 µM.
In experiment [2] the target is T1, NUAK family SNF1-like kinase 1 (Homo sapiens) (UniProt O60285).
T1 sequence (whole entry): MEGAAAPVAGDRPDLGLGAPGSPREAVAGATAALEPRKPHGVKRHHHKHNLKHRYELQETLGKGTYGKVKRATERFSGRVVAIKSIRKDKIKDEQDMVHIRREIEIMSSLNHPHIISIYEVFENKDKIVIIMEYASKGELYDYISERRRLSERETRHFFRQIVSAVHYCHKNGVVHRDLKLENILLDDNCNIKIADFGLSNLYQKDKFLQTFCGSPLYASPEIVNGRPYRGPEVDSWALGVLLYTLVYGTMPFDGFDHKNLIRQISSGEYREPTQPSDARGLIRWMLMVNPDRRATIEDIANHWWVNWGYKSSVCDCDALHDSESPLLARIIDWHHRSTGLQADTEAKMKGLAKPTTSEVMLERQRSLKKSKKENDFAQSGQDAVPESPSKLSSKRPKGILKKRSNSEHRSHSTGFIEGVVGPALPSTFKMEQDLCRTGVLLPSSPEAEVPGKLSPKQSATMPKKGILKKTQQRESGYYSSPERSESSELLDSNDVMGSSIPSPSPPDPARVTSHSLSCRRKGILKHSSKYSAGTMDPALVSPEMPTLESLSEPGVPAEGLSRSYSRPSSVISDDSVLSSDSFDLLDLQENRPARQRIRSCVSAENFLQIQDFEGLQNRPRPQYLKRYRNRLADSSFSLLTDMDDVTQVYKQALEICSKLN
To be noted: at 0.1 µM.

Experiment [3] concerns the target T1, NUAK family SNF1-like kinase 1 (Homo sapiens). The conditions noted are these: at 1 µM.
The target of experiment [4] is T2, Serine/threonine-protein kinase BRSK1 (Homo sapiens) (UniProt Q8TDC3).
T2 sequence (whole entry): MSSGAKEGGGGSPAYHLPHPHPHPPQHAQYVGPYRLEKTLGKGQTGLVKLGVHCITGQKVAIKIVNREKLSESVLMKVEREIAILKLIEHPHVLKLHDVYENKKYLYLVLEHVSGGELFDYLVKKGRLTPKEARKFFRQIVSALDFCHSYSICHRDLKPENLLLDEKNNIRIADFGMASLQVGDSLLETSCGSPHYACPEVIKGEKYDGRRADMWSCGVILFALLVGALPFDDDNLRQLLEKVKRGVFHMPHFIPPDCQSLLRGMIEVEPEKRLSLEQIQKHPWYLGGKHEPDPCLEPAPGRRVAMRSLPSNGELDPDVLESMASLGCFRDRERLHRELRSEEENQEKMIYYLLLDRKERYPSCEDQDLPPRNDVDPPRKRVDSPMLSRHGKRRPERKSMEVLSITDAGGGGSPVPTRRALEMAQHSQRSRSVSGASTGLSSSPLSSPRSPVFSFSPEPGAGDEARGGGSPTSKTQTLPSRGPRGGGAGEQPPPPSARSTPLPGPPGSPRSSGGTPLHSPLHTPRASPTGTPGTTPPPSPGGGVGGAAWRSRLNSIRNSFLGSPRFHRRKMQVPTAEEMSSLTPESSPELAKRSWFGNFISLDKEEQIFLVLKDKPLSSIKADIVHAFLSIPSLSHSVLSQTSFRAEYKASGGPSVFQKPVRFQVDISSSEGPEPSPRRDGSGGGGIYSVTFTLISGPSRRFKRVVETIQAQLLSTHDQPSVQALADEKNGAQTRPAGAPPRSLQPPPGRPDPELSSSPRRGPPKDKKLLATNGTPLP
The conditions noted are these: at 0.1 µM.

Experiment [5] concerns the target T2, Serine/threonine-protein kinase BRSK1 (Homo sapiens). To be noted: at 1 µM.
The target in experiment [6] is T3, Serine/threonine-protein kinase BRSK2 (Homo sapiens) (UniProt Q8IWQ3).
T3 sequence (whole entry): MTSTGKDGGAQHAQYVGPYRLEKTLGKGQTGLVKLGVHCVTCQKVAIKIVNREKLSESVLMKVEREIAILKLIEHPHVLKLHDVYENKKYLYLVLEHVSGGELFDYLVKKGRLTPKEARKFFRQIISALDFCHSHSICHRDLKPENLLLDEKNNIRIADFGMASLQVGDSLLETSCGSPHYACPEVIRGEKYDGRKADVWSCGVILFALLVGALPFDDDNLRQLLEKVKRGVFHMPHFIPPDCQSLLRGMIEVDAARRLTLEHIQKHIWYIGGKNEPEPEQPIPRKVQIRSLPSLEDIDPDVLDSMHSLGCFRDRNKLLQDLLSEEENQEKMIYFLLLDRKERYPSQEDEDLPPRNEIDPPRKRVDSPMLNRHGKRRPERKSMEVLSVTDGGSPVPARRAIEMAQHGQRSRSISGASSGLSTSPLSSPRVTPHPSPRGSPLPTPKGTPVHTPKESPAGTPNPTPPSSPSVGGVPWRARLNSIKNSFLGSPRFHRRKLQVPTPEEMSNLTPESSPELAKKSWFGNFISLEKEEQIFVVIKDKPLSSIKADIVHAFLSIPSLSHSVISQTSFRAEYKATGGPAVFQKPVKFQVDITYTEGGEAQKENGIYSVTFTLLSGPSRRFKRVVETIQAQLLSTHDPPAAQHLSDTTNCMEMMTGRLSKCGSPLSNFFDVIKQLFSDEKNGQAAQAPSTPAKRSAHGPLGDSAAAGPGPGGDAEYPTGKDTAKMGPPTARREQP
The conditions noted are these: at 0.1 µM.

Experiment [7] has as its target T3, Serine/threonine-protein kinase BRSK2 (Homo sapiens). To be noted: at 1 µM.
Experiment [8] concerns the target Calcium/calmodulin-dependent protein kinase type 1D (Homo sapiens) (UniProt Q8IU85). The conditions noted are these: at 0.1 µM.
The target is the same in experiment [9]. The conditions noted are these: at 1 µM.
For experiment [10], the target named is Calcium/calmodulin-dependent protein kinase type II subunit alpha (Homo sapiens) (UniProt Q9UQM7). The conditions noted are these: at 0.1 µM.
For experiment [11] the target is unchanged. To be noted: at 1 µM.
Experiment [12] deals with Calcium/calmodulin-dependent protein kinase type II subunit delta (Homo sapiens) (UniProt Q13557). The conditions noted are these: at 0.1 µM.
Experiment [13] shares this target. To be noted: at 1 µM.
The target of experiment [14] is T4, Calcium/calmodulin-dependent protein kinase type IV (Homo sapiens) (UniProt Q16566).
T4 sequence (whole entry): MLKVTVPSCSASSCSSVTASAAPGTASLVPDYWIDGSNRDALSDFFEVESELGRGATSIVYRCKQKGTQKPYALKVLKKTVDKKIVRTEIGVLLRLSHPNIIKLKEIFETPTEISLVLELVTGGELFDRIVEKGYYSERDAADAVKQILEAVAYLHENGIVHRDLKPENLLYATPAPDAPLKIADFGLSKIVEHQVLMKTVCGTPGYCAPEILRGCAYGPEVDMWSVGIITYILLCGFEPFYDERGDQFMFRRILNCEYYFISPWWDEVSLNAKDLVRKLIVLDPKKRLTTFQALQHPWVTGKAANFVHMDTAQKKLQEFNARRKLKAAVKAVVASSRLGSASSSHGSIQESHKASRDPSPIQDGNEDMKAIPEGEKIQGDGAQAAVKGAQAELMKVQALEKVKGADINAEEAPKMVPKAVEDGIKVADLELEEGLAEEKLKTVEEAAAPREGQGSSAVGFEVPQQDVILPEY
The conditions noted are these: at 0.1 µM.

Experiment [15] addresses T4, Calcium/calmodulin-dependent protein kinase type IV (Homo sapiens). The conditions noted are these: at 1 µM.
For experiment [16], the target named is T5, Serine/threonine-protein kinase Chk1 (Homo sapiens) (UniProt O14757).
T5 sequence (whole entry): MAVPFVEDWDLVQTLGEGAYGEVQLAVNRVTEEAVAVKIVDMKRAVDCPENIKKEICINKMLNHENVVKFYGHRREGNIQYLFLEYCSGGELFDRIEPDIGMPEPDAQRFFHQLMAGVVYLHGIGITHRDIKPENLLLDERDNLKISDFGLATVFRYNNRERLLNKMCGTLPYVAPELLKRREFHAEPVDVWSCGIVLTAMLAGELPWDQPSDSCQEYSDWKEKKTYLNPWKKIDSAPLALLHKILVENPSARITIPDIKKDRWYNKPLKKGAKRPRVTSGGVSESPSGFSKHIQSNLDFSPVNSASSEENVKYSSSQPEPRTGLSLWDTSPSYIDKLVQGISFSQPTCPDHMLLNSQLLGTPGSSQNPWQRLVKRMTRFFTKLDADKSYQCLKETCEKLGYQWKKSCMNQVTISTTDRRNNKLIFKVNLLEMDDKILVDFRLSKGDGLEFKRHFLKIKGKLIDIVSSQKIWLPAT
The conditions noted are these: at 0.1 µM.

Experiment [17] has as its target T5, Serine/threonine-protein kinase Chk1 (Homo sapiens). The conditions noted are these: at 1 µM.
In experiment [18] the target is Serine/threonine-protein kinase Chk2 (Homo sapiens) (UniProt O96017). The conditions noted are these: at 0.1 µM.
Experiment [19] has the same target. To be noted: at 1 µM.
The target in experiment [20] is Death-associated protein kinase 1 (Homo sapiens) (UniProt P53355). To be noted: at 0.1 µM.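 Also: reported figure is the mean inhibition of DAPK1.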

Structures are written as SMILES.

Calcium/calmodulin-dependent protein kinase type II subunit alpha (Homo sapiens), sequence (Q9UQM7 whole entry): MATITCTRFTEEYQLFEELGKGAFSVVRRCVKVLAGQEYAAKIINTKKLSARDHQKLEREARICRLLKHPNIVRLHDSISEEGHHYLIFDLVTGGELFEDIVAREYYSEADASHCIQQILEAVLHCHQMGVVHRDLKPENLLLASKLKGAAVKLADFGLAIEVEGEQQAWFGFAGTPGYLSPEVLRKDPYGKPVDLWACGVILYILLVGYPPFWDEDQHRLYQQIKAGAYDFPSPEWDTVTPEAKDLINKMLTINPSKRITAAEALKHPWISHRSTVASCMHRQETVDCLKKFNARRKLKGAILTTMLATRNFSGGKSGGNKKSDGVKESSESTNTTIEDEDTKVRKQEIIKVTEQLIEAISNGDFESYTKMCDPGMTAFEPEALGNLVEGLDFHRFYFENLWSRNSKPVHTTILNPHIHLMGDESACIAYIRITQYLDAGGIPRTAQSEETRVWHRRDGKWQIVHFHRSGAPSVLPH
5'-AMP-activated protein kinase catalytic subunit alpha-2 (Homo sapiens), sequence (P54646 whole entry, looked up): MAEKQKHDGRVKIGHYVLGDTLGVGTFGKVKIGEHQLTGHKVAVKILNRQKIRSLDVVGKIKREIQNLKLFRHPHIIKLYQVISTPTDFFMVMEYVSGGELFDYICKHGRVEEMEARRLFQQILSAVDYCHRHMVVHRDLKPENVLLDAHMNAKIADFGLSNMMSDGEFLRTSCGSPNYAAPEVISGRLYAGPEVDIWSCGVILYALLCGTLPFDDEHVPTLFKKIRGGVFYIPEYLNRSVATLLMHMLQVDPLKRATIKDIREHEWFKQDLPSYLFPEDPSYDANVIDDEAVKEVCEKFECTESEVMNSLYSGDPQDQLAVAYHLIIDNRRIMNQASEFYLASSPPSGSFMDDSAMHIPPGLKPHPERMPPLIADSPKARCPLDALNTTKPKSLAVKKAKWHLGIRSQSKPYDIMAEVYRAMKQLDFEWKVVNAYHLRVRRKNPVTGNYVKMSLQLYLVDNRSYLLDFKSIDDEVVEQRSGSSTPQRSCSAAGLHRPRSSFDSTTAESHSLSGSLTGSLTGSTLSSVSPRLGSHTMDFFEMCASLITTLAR
Serine/threonine-protein kinase Chk2 (Homo sapiens), sequence (O96017 whole entry): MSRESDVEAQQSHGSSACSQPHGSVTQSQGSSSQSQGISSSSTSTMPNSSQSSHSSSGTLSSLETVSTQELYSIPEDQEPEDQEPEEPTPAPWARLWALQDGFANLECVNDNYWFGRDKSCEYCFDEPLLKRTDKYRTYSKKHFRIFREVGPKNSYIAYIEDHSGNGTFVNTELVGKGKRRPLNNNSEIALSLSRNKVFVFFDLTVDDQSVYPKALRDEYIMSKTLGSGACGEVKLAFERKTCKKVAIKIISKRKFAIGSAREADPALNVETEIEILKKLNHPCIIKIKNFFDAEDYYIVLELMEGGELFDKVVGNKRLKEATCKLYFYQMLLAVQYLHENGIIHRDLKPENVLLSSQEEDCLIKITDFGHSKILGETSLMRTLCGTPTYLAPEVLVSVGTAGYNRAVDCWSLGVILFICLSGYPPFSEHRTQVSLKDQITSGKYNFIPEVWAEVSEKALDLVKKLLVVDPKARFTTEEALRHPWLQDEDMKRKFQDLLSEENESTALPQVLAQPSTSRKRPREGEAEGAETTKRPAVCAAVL
Calcium/calmodulin-dependent protein kinase type II subunit delta (Homo sapiens), sequence (Q13557 whole entry): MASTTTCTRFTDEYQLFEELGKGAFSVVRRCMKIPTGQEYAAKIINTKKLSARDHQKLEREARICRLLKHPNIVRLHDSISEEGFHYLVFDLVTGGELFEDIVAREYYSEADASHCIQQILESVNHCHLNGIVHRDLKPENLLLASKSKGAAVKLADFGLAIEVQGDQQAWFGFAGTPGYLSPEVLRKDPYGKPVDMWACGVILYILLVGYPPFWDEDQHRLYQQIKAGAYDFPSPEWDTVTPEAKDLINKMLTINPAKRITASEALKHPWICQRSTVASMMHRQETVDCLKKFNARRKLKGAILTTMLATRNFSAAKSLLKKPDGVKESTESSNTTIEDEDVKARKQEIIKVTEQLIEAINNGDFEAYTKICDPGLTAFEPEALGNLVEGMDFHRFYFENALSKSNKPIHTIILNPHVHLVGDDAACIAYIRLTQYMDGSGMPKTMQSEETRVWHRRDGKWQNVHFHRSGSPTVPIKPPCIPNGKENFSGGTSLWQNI
Death-associated protein kinase 1 (Homo sapiens), sequence (P53355 whole entry, looked up): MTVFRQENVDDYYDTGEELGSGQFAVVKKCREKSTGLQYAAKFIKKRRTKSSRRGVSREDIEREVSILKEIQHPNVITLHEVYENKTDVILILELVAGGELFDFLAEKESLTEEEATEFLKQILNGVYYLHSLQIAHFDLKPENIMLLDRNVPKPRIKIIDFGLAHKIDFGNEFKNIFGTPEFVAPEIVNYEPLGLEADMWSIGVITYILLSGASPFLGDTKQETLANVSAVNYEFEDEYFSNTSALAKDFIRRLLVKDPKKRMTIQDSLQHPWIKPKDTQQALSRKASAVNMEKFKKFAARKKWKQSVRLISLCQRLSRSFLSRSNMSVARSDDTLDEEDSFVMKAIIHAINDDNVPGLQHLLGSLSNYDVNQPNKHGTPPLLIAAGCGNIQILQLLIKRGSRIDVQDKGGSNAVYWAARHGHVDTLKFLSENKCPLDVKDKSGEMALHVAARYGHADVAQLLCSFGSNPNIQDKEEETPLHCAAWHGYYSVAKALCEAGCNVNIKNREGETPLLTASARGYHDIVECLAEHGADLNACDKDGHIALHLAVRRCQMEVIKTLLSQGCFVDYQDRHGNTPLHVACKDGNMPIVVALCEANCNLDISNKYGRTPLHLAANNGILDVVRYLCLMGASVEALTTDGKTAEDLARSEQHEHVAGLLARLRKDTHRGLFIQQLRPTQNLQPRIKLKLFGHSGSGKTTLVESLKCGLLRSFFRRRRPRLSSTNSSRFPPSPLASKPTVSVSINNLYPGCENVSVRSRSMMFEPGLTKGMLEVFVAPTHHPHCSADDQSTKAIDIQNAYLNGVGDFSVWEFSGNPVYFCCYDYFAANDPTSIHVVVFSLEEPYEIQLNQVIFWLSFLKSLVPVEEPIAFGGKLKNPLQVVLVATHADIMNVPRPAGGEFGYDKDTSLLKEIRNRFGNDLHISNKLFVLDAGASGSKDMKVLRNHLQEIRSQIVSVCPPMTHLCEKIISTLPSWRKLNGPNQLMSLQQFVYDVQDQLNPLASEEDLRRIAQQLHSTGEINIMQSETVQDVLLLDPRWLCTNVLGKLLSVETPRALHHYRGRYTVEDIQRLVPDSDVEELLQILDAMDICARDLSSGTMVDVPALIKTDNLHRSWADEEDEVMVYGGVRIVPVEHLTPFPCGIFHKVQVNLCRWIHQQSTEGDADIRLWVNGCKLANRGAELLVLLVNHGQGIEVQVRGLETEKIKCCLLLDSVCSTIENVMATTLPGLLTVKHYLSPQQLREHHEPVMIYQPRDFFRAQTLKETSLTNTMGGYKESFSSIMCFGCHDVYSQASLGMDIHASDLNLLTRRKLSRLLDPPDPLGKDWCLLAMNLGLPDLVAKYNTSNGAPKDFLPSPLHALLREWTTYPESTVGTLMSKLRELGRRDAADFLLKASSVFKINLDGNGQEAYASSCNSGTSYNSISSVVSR
Calcium/calmodulin-dependent protein kinase type 1D (Homo sapiens), sequence (Q8IU85 whole entry, looked up): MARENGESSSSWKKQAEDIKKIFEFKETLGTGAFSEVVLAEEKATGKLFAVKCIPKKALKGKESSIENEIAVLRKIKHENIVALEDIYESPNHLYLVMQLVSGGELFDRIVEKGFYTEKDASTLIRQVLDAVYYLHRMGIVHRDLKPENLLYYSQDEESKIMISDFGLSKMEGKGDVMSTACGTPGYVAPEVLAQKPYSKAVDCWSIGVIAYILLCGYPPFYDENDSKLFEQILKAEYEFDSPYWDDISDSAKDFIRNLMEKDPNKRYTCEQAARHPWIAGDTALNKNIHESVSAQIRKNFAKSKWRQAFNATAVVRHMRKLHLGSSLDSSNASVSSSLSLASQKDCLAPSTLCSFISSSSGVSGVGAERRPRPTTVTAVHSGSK

Regarding `Nc1nc(-c2ccc3c(c2)C(=Cc2cc(Br)c(O)c(Br)c2)C(=O)N3)cs1`, the inhibition (usually the drop in the measured response relative to a control, in per cent) worked out at 1.63% in experiment [1]; 3.02% in experiment [2]; 5.77% in [3]; 1.06% in [4]; 6.62% in [5]; 0.58% in experiment [6]. In addition, the inhibition in experiment [7] is 8.7%; in experiment [8], 0.31%; in experiment [9] it was 9%; in experiment [10] it was -5.57%; in experiment [11], -3.05%; in experiment [12], -2.31%. Besides, the inhibition in [13] is -1.31%; in [14] it was -0.65%; in [15], -2.75%; in experiment [16], 3.04%; in experiment [17], 1.34%; in [18] it was -2.92%. Also, the values for the inhibition in experiment [19] and in experiment [20] were 0.55% and 0.32%, respectively.

With `O=C1NC(=O)C(N2CCc3ccccc32)=C1c1ccc(Cl)cc1`, the inhibition is 5.78% in experiment [1]; 4.44% in experiment [2]; 7.39% in experiment [3]; 3.67% in [4]; 5.07% in experiment [5]; 2.92% in experiment [6]. Besides, the inhibition was determined as 3.2% in experiment [7]; 0.76% in experiment [8]; 1.55% in [9]; 4.4% in experiment [10]; 2.12% in experiment [11]; 4.21% in experiment [12]. The inhibition amounted to 5.17% in experiment [13]; 0.68% in experiment [14]; 0.58% in experiment [15]; 9.38% in experiment [16]; 12.7% in experiment [17]; 8.35% in [18]. In addition, the inhibition amounted to 8.52% in experiment [19] and 11.1% in [20].

With `CCCN1CCC(Oc2cc(Nc3nc(Nc4cccc(F)c4C(N)=O)c4cc[nH]c4n3)c(OC)cc2Cl)CC1`, the inhibition in [1] is 6.28%; in [2], 7.21%; in [3], 9.7%; in experiment [4], 0.4%; in experiment [5], -0.28%; in [6], -0.51%. Also, the inhibition in [7] is 0.24%; in experiment [8], 3.19%; in experiment [9] it was 23.1%; in [10] it was 0.13%; in [11], 4.06%; in [12], 3.15%. Besides, the inhibition amounted to 16.5% in [13]; 9.59% in experiment [14]; 31.1% in [15]; 1.9% in experiment [16]; 3.67% in experiment [17]; 1.65% in [18]. Besides, the values for the inhibition in [19] and in [20] were 33.6% and 0.88%, respectively.

`CCn1c(-c2nonc2N)nc2cncc(C(=O)N3CCNCC3)c21`: the inhibition in experiment [1] is 3.25%; in [2], -0.04%; in experiment [3], 2.51%; in experiment [4], 2.38%; in experiment [5], -2.27%; in [6] it was -0.27%. Also, the inhibition in experiment [7] was found to be 2.15%; in experiment [8], 0.79%; in experiment [9], 2.87%; in [10], 4.62%; in experiment [11], 4.17%; in experiment [12] it was 4.29%. The inhibition in [13] was 6.57%; in experiment [14] it was -0.66%; in experiment [15], 1.55%; in experiment [16], 6.55%; in [17], 13.8%; in experiment [18], 2.96%. Further, the inhibition in experiment [19] is 5.6%; in experiment [20], 8.7%.
